Screening results deposited in PubChem by several laboratories.
AMPAR-TARP mod = modulators of AMPA receptor GluA2-stargazin complexes; AID 1259245; calls only at 30 µM; HEK293 GluA2+stargazin, membrane potential dye (FDSS), glutamate EC50; hits were called plate by plate, in both directions; O88602+P19491; actives 3.5% (n = 40,000);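 active = any of four per-well response measures lying three or more SD from its plate-wide compound average, in either direction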
GIRK2 act = GIRK2 channel activators by thallium flux. P48051. HEK293 GIRK2/NPY4 cells, thallium flux fluorescence. activation (% efficacy), % for hits at 37.5 µM. 34,000 tested, under 10 active. AID 1259324;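 active = primary screen hit, no activity in plain HEK293 cells, and in GIRK2-only cells above 5% efficacy rising with concentration; inactive = the rest, including fluorescent compounds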;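 also: efficacy is normalized control-subtracted fluorescence 15 s after thallium addition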
Target sequence (P48051 whole entry, looked up): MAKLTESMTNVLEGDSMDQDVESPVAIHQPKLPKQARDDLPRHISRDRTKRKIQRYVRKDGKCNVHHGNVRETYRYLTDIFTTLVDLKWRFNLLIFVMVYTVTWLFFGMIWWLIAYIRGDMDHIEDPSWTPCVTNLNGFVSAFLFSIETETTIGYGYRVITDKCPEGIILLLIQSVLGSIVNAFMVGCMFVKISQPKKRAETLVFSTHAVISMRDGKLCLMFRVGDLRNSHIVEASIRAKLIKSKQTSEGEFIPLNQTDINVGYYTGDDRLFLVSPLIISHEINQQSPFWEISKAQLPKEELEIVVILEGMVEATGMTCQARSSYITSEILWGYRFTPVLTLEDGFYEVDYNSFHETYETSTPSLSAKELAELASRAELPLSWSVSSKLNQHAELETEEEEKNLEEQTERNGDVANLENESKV
Starred values were filed as active, the others as inactive. The sample as a whole holds a higher share of hits than the screen did.

How did CCOc1ccc(S(=O)(=O)NCCn2nc(-c3ccc(OC)cc3)ccc2=O)c(OCC)c1 do in these assays?
AMPAR-TARP mod: inactive

How did CSCCC(C)(O)CNC(=O)C(=O)Nc1cccnc1 (stereo not drawn) do in these assays?
AMPAR-TARP mod: inactive; GIRK2 act: inactive

Results for O=C(Nc1ccc(N2CCCS2(=O)=O)cc1)Nc1cccc(Cl)c1 ?
AMPAR-TARP mod: active; GIRK2 act: inactive

What do the screens show for `Cc1cc(C)cc(-n2ccnc(SCC(=O)Nc3c(C)cc(C)cc3C)c2=O)c1`?
AMPAR-TARP mod: active

Results for COc1cccc(OC)c1C(=O)Nc1ccc([N+](=O)[O-])cn1 ?
AMPAR-TARP mod: inactive

Results for CCOC(=O)c1c(NC(=O)c2cc(C)nn2C)sc2c1CCN(CC)C2 ?
AMPAR-TARP mod: active; GIRK2 act: inactive

What do the screens show for `CCOc1ccc(S(=O)(=O)NCC(O)(c2cccs2)C2CC2)cc1C` (stereo not drawn)?
AMPAR-TARP mod: inactive; GIRK2 act: inactive

What do the screens show for `CCOC(=O)N1CCc2nc(NC(=O)c3cccs3)sc2C1`?
AMPAR-TARP mod: inactive; GIRK2 act: inactive

How did COc1ccc(NC(=O)Cc2csc(Nc3ccc(S(C)(=O)=O)cc3)n2)cc1OC do in these assays?
AMPAR-TARP mod: inactive; GIRK2 act: inactive

Results for O=C(Cc1cc(-c2ccc3c(c2)OCO3)on1)Nc1ccc(F)c(Cl)c1 ?
AMPAR-TARP mod: inactive; GIRK2 act: inactive

How did O=C(NNC(=O)c1ccc(Cl)cc1)NC12CC3CC(CC(C3)C1)C2 do in these assays?
AMPAR-TARP mod: inactive

How did Cn1ccnc1N1CCN(CC(=O)Nc2ccccc2C(F)(F)F)CC1 do in these assays?
GIRK2 act: inactive

How did CN(C)CCCN(C(=O)c1ccno1)c1nc2ccc(Cl)cc2s1 do in these assays?
GIRK2 act: inactive

Results for CCOc1ccc(CC(=O)NCc2nc(C)no2)cc1 ?
GIRK2 act: inactive

What do the screens show for `CCc1ccc(S(=O)(=O)NCC2COC3(CCCCC3)O2)s1` (stereo not drawn)?
AMPAR-TARP mod: inactive; GIRK2 act: inactive

What do the screens show for `Cc1cc([N+](=O)[O-])ccc1NC(=O)c1ccc(=O)n(Cc2ccccc2)c1`?
AMPAR-TARP mod: inactive; GIRK2 act: inactive

What do the screens show for `O=C(Cc1ccc(Cl)cc1)N1CCN(c2ccc(Nc3ccccn3)nn2)CC1`?
AMPAR-TARP mod: inactive; GIRK2 act: inactive

Results for Cc1ccc(C)c(NC(=O)Cn2c(=O)c(CNc3ccccc3)cc3cc4c(cc32)OCCO4)c1 ?
AMPAR-TARP mod: active; GIRK2 act: inactive

What do the screens show for `CC(NC(=O)C(=O)c1c[nH]c2ccccc12)c1ccccc1` (stereo not drawn)?
AMPAR-TARP mod: active

How did COc1ccccc1C(=O)N1CCN(c2ncnc3c2nnn3-c2ccccc2)CC1 do in these assays?
AMPAR-TARP mod: inactive

How did Cc1c(C)n2c3c(=O)n(CCCc4ccccc4)c(=O)n(C)c3nc2n1C(C)C do in these assays?
AMPAR-TARP mod: active; GIRK2 act: inactive

Results for COc1ccc(NC(=O)NCC(c2ccccc2Cl)N(C)C)cc1OC (stereo not drawn) ?
AMPAR-TARP mod: active; GIRK2 act: inactive

How did Cc1csc(-c2cc3ccc(OC(=O)CCCCl)cc3oc2=O)n1 do in these assays?
AMPAR-TARP mod: active

How did O=C(C(=O)N1CCOCC1)c1cn(CC(=O)N2CCCCC2)c2ccccc12 do in these assays?
AMPAR-TARP mod: inactive

Results for O=S(=O)(NCC(O)(c1ccccc1)C(F)(F)F)c1ccccc1Cl (stereo not drawn) ?
AMPAR-TARP mod: inactive; GIRK2 act: inactive

Results for COc1cc2cc(CNc3ccccc3)c(=O)n(CC(=O)Nc3cccc(Cl)c3C)c2cc1OC ?
AMPAR-TARP mod: active

What do the screens show for `O=C(CCCS(=O)(=O)c1ccccc1)Nc1ccc([N+](=O)[O-])cc1`?
AMPAR-TARP mod: inactive; GIRK2 act: inactive

What do the screens show for `CS(=O)(=O)N1CCCCC1C(=O)Nc1nnc(C2CCCCC2)o1` (stereo not drawn)?
AMPAR-TARP mod: inactive; GIRK2 act: inactive

What do the screens show for `Cc1ccnc(NC(=O)c2ccc(=O)n(Cc3cccc([N+](=O)[O-])c3)c2)c1`?
AMPAR-TARP mod: active; GIRK2 act: inactive

Results for O=C(CSc1nc(-c2ccco2)cc(C(F)(F)F)n1)N1CCSCC1 ?
AMPAR-TARP mod: inactive

How did COc1ccccc1NC(=O)CN1CCC(c2nnc(-c3ccco3)o2)CC1 do in these assays?
AMPAR-TARP mod: inactive; GIRK2 act: inactive

Results for O=[N+]([O-])c1cc(/C=C/c2ccc3cccc(O)c3n2)ccc1O ?
AMPAR-TARP mod: active

What do the screens show for `Cn1c(=O)c2c(SCC(N)=O)ccnc2n(C)c1=O`?
AMPAR-TARP mod: active
